Measurements reported in ChEMBL document CHEMBL3988442, “University of Dundee, Small-Polar-MMV Screening Library” (2021).
The campaign covered roughly 66,000 compounds. About 960 (1.5%) showed an effect of 50% or more. The list comes from a sample in which strong results are over-represented; it also holds similar structures and randomly drawn compounds.

Tested on: Trypanosoma brucei
Assay: Trypanosoma brucei 72 hour study
Format: functional, organism-based
Set-up: scale not given: in the data most compounds retested in dose-response had high values

| Structure (SMILES) | Percent Effect (30.3 µM, […]) | Percent Effect (30 µM, 30.03 µM) |
| --- | --- | --- |
| O=C(O)C(F)(F)F.O=C(O)C(F)(F)F.O=C(c1n[nH]c2c1CN(C1CCOC1)CC2)N1CCCC1 (stereo not drawn) | 8.032% | – |
| COCCN1CCC(CNC(=O)C2(c3cccc(Cl)c3)CC2)C1 (stereo not drawn) | 10.42% | – |
| CN(c1ccc(CNC(=O)c2ccc(O)nc2)cc1)C1CCCCC1 | – | -19.08% |
| Cc1cc(S(=O)(=O)NC(C)(C)CN)c(F)cc1F.Cl | – | -23.52% |
| CCC[C@@H]1CN(Cc2cc(C#N)n(C)c2C)C[C@H]1NS(C)(=O)=O | – | 0.9985% |
| Cc1ccc(C)c(NC(=O)c2cc(S(=O)(=O)N3CCSCC3)c[nH]2)c1 | – | 69.72% |
| Cn1cc(C(=O)N2C[C@H]3C[C@H](Oc4ccccc4)C[C@H]3C2)cn1 | 8.793% | – |
| Cc1ncc(CN2CCCC2)c2cc(C(=O)c3ccc(Br)cc3)oc12.Cl | – | -13.22% |
| CN(CCn1cnnc1)S(=O)(=O)c1ccc(C(F)(F)F)nc1 | – | -27.18% |
| CC(C)c1noc(CCNC(=O)NCC2COc3ccccc3O2)n1 (stereo not drawn) | – | -35.89% |
| Fc1cnc(N2CCCC3(COCCN(c4nccs4)C3)C2)nc1.O=C(O)C(F)(F)F.O=C(O)C(F)(F)F (stereo not drawn) | – | 60.81% |
| Cc1ccc(CN2C[C@H](NC(=O)c3nccn3C)[C@H]3OCCC[C@H]32)o1 | -18.85% | – |
| Cc1nccn1CCCn1cncc1-c1ccc2c(c1)CC(C)N2C.Cl (stereo not drawn) | -10.42% | – |
| CS(=O)(=O)NCc1cncc2c1CCN(C(=O)N1CCCC1)C2.Cl | -11.25% | – |
| CN1CCCC[C@@H]2[C@H]1[C@@H](c1ccccc1)CCN2C(=O)c1cccnc1 | -28.46% | – |
| COc1cc(N2CCC3(CCN(Cc4cccnc4)C3=O)C2)ncn1 (stereo not drawn) | -84.3% | – |
| O=C(NCc1ccccc1-n1cccn1)C1CC2(CCNCC2)CN1 (stereo not drawn) | – | 40.65% |
| COc1cccc(-c2cc(NCC(=O)O)nc3[nH]ccc23)n1 | -16.38% | – |
| COc1cccc(N2CCN(CC(O)c3cc(C)sc3C)CC2)c1 (stereo not drawn) | 80.96% | – |
| CC(=O)N1CCC(N2CCC(c3nc(C)cc(C)n3)C2)CC1.O=CO (stereo not drawn) | -13.11% | – |
| CC(C)C[C@H](NC(=O)Cn1ccc2c(Cl)cccc21)C(=O)O | – | -31.2% |
| Cc1ccoc1C(=O)N1C[C@H](OCc2cccnc2)[C@H]2OCCC[C@H]21.O=C(O)C(F)(F)F | – | 55.38% |
| Nc1ccc(C(=O)N2CCC(Oc3cccc(C(F)(F)F)c3)CC2)cn1 | 54.87% | – |
| CCOC(=O)C1(CCOC)CCN(Cc2nccn2CC)CC1 | -0.1521% | – |

| Structure (SMILES) | Percent Effect (30.3 µM, […]) | Percent Effect (30 µM, 30.03 µM) |
| --- | --- | --- |
| O=C(c1ccncc1)N1C[C@@H]2CC[C@H](C1)N(S(=O)(=O)c1cccnc1)C2 | – | -9.354% |
| Cn1nc(CN2CCCN(C3CCCC3)CC2)c2c(Cl)cccc21 | 100.6% | – |
| COCC(C)NCc1nc(-c2ccc(C)cc2)c(-c2ccccn2)[nH]1 (stereo not drawn) | – | 72.12% |
| COc1cccc(CN2CCCCCC2c2cccc(C)c2)c1O (stereo not drawn) | – | -7.245% |
| COc1ccc(F)cc1-c1ccccc1CC1CNCCNC1=O.Cl (stereo not drawn) | -18.15% | – |
| COC(=O)c1ccc(N2CCN(C(=O)c3cnc(C)cn3)C(C)C2)cc1 (stereo not drawn) | 8.397% | – |
| Cc1nc(C2CCNCC2)cc(N(C)Cc2cc3cc(F)ccc3[nH]2)n1 | – | 7.512% |
| C1CCCN(CC2CCCN(Cc3noc(C4CC4)n3)C2)CC1 (stereo not drawn) | 63.76% | – |
| CCn1cc(NC(=O)c2c(C)nn(C)c2C)c(C(N)=O)n1 | 53.08% | – |
| COc1cc(NC(=O)c2ccc(CN3CC[C@H](O)C3)cc2)cc(OC)c1 | 58.59% | – |
| CN1CCCC[C@@H]2[C@H]1[C@@H](c1ccccc1)CCN2C(=O)c1ccccn1 | 12.07% | – |
| CN(Cc1ccco1)[C@@H]1CN(Cc2ccsc2)C[C@@H]2CCCO[C@@H]21.O=C(O)C(F)(F)F.O=C(O)C(F)(F)F | – | 27.39% |
| CCS(=O)(=O)c1ccccc1N1CCC(NC(C)=O)CC1 | – | 4.915% |
| CCN1CCCC(O)(c2nc(C)c(CCOc3ccccc3Cl)s2)CC1 (stereo not drawn) | 33.23% | – |
| CS(=O)(=O)NCc1cnc2n1CCN(Cc1cccnc1)CC2.O=C(O)C(F)(F)F.O=C(O)C(F)(F)F | – | -10.23% |
| O=C(CCn1cccc1)N1CCc2[nH]nc(COc3ccccc3)c2C1 | – | -16.91% |
| CC(C)C1CN(c2cccc(C#N)n2)CCCN1CC1CC1 (stereo not drawn) | -2.966% | – |
| Cc1ccc(C)c(-n2cc(CN3CCOCC3)c(-c3ccccc3)n2)c1 | 5.174% | – |
| Cc1cnc(N2CCCC3(COCCN(c4nccs4)C3)C2)nc1 (stereo not drawn) | -22.75% | – |
| CCN(Cc1ccc(C(C)=O)cc1)CC1CCOCC1 | – | 98.5% |
| CCn1nc(C)c2nc(C(C)C)nc(NCC(=O)N3CCOCC3)c21 | -23.63% | – |
| O=C(c1ccc(F)cc1)N1C[C@@H]2CN(c3ncccn3)C[C@@H]2C1 | -32.62% | – |
| Cc1nc(C)n(CC2CN(CC(=O)Nc3ccncc3)CCO2)n1 (stereo not drawn) | – | -4.979% |
| CCCn1cc(-c2cc(-c3cc(CC)n[nH]3)c(C#N)c(N)n2)c(C)n1 | – | 41.43% |
